This passage reports growth results from PubChem BioAssay (NCI).

This is part of a sample that, as a whole, favours compounds with a hit. Of some 83,000 tested, about 20% had one in any assay.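 96-well plates, one dose, 48 hours. Percent growth reported; active if below 10.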 Unmarked numbers belong to inactive results. The source made the active and inactive calls.

Some test systems named below: EKVX NSCLC; SN12C renal; UO-31 renal; TK-10 renal; ACHN renal; CAKI-1 renal; A498 renal; MOLT-4 leukemia; CCRF-CEM leukemia.
Common to all, as to assay: NCI-60 one-dose screen, 48 h (100 = growth as untreated, 0 = no growth, -100 = all killed)
Common to all, as to settings: 10 µM unless noted

In the case of `O=C1/C(=C/c2ccccc2O)CC/C1=C\c1ccccc1O`, the growth was 56.9% in the experiment on EKVX NSCLC; 27.7% in the experiment on SN12C renal; 46.4% in the experiment on UO-31 renal; 160% in the experiment on TK-10 renal; 70.2% with ACHN renal; 92.4% in the experiment with CAKI-1 renal. Besides, the growth in the experiment with A498 renal was 108%; in the experiment on MOLT-4 leukemia, 6.67% (active).

Consider `Cc1ccc(C[P+](c2ccccc2)(c2ccccc2)c2ccccc2)cc1`, for which the growth was 6.8% (active) in the experiment on EKVX NSCLC; 4.76% (active) with SN12C renal; 88.1% in the experiment with UO-31 renal; 30.5% in the experiment on TK-10 renal; 24.4% in the experiment with ACHN renal; 44.8% in the experiment with CAKI-1 renal. Further, the growth in the experiment on A498 renal is 27.5%; in the experiment with CCRF-CEM leukemia, 9.9% (active); in the experiment with MOLT-4 leukemia it was -31.4% (active).

Take `O=C(Nc1nc2cc(C(=O)N3CCN(C(c4ccccc4)c4ccccc4)CC3)ccc2o1)c1ccc(NC2CCCCC2)c([N+](=O)[O-])c1`: the growth with EKVX NSCLC was 52.5%; with SN12C renal it was 53.8%; in the experiment on UO-31 renal, 66.5%; in the experiment with TK-10 renal, 84.5%; in the experiment on ACHN renal, 47%; with CAKI-1 renal it was 54.5%. For the same molecule, the values for the growth in the experiment on A498 renal, with CCRF-CEM leukemia and in the experiment on MOLT-4 leukemia were 76.2%, 28.3% and 47.9%, respectively.

In the case of `COc1ccc(/C=N\Nc2nc(SCCC(C)C)nc(-c3ccc(OC)cc3)c2C#N)cc1`, the growth in the experiment with EKVX NSCLC is 44.8%; in the experiment on SN12C renal, 32.2%; with UO-31 renal, -41.4% (active); in the experiment with TK-10 renal, 11.2%; with ACHN renal, -41.5% (active); with CAKI-1 renal it was 17%. The growth in the experiment on A498 renal is 98.5%; in the experiment on CCRF-CEM leukemia, 31.4%; in the experiment with MOLT-4 leukemia it was 65.1%.

Turning to `CCCCNC(=O)Oc1ccc(/C(=C(/C)Cc2ccc(OC)cc2)c2ccc(OCCN(CC)CC)cc2)cc1`, the growth is 83.9% in the experiment with EKVX NSCLC; 83.8% in the experiment on SN12C renal; 58.4% in the experiment on UO-31 renal; 79.7% with TK-10 renal; 91.1% in the experiment on ACHN renal; 89.9% in the experiment with CAKI-1 renal. Also, the growth in the experiment with A498 renal was 102%; in the experiment on CCRF-CEM leukemia it was 49.3%; with MOLT-4 leukemia it was 48.3%.

Turning to `CC1=NC2=Nn3c(c4cnn(-c5ccccc5)c4n/c3=N\N)NN2C(c2ccccc2)=C1`, the growth in the experiment on EKVX NSCLC is 80.7%; with SN12C renal, -63.4% (active); with UO-31 renal, 70.3%; in the experiment on TK-10 renal it was 109%; in the experiment with ACHN renal it was 85.8%; in the experiment with CAKI-1 renal, 76.5%. For the same molecule, the results for the growth with A498 renal and with MOLT-4 leukemia were 91% and 103%, respectively.

With `C=C1C(=O)O[C@H]2[C@H]1CC/C(Cn1cc(-c3ccccc3)nn1)=C\CC[C@@]1(C)O[C@@H]21`, the growth is 72.1% with EKVX NSCLC; 6.55% (active) in the experiment on SN12C renal; -75.1% (active) with UO-31 renal; -72.1% (active) in the experiment on TK-10 renal; -40.7% (active) in the experiment on ACHN renal; -62.8% (active) in the experiment with CAKI-1 renal. In addition, the growth with A498 renal is 46.6%; in the experiment with CCRF-CEM leukemia, -20.7% (active); with MOLT-4 leukemia it was -13.8% (active).

As to `COc1cc2ncnc(Nc3ccc(S(=O)(=O)Nc4cc(C)on4)cc3)c2cc1OCCCN1CCN(c2ccc(F)cc2)CC1`, the growth with EKVX NSCLC is 109%; in the experiment with SN12C renal, 100%; in the experiment on UO-31 renal it was 77.5%; with TK-10 renal, 115%; in the experiment on ACHN renal, 97.4%; in the experiment with CAKI-1 renal, 87.7%. Further, the growth with A498 renal was 91.9%; in the experiment with CCRF-CEM leukemia it was 103%; in the experiment with MOLT-4 leukemia, 102%.

Take `CCOC(=O)c1nn(-c2ccc(S(N)(=O)=O)cc2)c2nc(C)cc(=O)n12`: the growth was 104% in the experiment on EKVX NSCLC; 96.7% in the experiment with SN12C renal; 86.1% in the experiment with UO-31 renal; 94.7% with TK-10 renal; 108% with ACHN renal; 90.8% in the experiment with CAKI-1 renal. In addition, the growth with A498 renal was 88.3%; with CCRF-CEM leukemia, 105%; with MOLT-4 leukemia, 119%.

With `CCn1cc(C(=O)NNC(=S)Nc2ccc(C)cc2)c(=O)c2ccc(C)nc21`, the growth with EKVX NSCLC was 101%; in the experiment with SN12C renal, 88.6%; in the experiment on UO-31 renal, 78.9%; in the experiment with TK-10 renal it was 100%; in the experiment with ACHN renal it was 95.5%; in the experiment with CAKI-1 renal it was 95.4%. Further, the growth with A498 renal is 76.4%; in the experiment on CCRF-CEM leukemia, 90.7%; with MOLT-4 leukemia, 102%.

With `Cc1cc(C)c2c(c1)N(C)c1ncnc(-n3cnc4cc(C)ccc43)c1CC2C` (stereo not drawn), the growth was 39% in the experiment with EKVX NSCLC; 43.1% in the experiment on SN12C renal; 33.1% with UO-31 renal; 40% in the experiment on TK-10 renal; 49.6% with ACHN renal; 32.8% with CAKI-1 renal. The growth is 6.61% (active) in the experiment with A498 renal, 0.648% (active) in the experiment with CCRF-CEM leukemia and 12.7% with MOLT-4 leukemia.

In the case of `CCOC(=O)C(=O)C(C(=O)OCC)c1ccccc1` (stereo not drawn), the growth is 103% in the experiment with EKVX NSCLC; 108% in the experiment on SN12C renal; 87.7% with UO-31 renal; 106% in the experiment on TK-10 renal; 105% with ACHN renal; 97.9% with CAKI-1 renal. Also, the growth with A498 renal was 107%; in the experiment on MOLT-4 leukemia, 90%.

As to `N#Cc1nc(-c2ccc(Cl)cc2)oc1S(=O)(=O)N1CCN(c2ccc(F)cc2)CC1`, the growth with EKVX NSCLC was 111%; in the experiment with SN12C renal it was 92.2%; with UO-31 renal, 81.3%; in the experiment with TK-10 renal, 100%; with ACHN renal, 102%; in the experiment on CAKI-1 renal, 107%. Besides, the growth with A498 renal is 78.6%; in the experiment on CCRF-CEM leukemia it was 3.82% (active); in the experiment with MOLT-4 leukemia, 3.45% (active).

Turning to `COc1cc(C2c3cc(OC(C)=O)c(OC)cc3CC3C(=O)OCC32)ccc1OC(C)=O` (stereo not drawn), the growth in the experiment with EKVX NSCLC was 111%; in the experiment with SN12C renal, 93.2%; in the experiment on UO-31 renal, 78.2%; in the experiment on TK-10 renal, 122%; in the experiment on ACHN renal, 94.3%; in the experiment with CAKI-1 renal it was 97.1%. Also, the results for the growth with A498 renal, in the experiment with CCRF-CEM leukemia and in the experiment with MOLT-4 leukemia were 180%, 92.4% and 112%, respectively.
